Records with an inconclusive call do not appear. Calls of active or inactive are those of the source. Unless noted, calls follow the shape of the dose curve; as a rule, active = well fitted curve in the direction sought with a large enough effect in the repeat runs; inconclusive = weak or mixed curves; inactive = no such curve, though single readings can be large; an effect the other way counts as inactive or inconclusive.
Legend:
[1] = qHTS assay to identify small molecule agonists of the TGF-beta/Smad signaling pathway - cell viability counter screen (AID 1346829); also: top concentration of the series differs between compounds; nearly all actives have a fitted effect of over 45% in size
Procedure, shortened: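 SBE-bla HEK 293T cells plated overnight, compound exposure 5 hr at 37 C. Viability read in the same wells by CellTiter-Glo luminescence after 30 min at room temperature, following the beta-lactamase read.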

[2] = qHTS assay to identify small molecule agonists of the TGF-beta/Smad signaling pathway (AID 1346859; active = well fitted activation curve with a large enough effect in the signal ratio in the repeat runs, not every such curve was filed as active; the % refers to the signal ratio; also: series mostly up to about 77 µM)
Procedure, shortened: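 Reporter line: HEK 293T with stably integrated SBE-controlled beta-lactamase. Compound exposure lasts 5 hr at 37 C and 5% CO2; substrate loading follows for 2 hr at room temperature, with emission read at 460 and 530 nm.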

[3] = molecular target: Thyrotropin-releasing hormone receptor (Homo sapiens) (UniProt P34981); experiment: qHTS assay to identify small molecule antagonists of the thyrotropin-releasing hormone receptor (TRHR) signaling pathway (AID 1346877; active = well fitted inhibition curve with a large enough effect in the repeat runs, not every such curve was filed as active; also: series mostly up to about 51 µM)
Thyrotropin-releasing hormone receptor (Homo sapiens), sequence (P34981 whole entry, looked up): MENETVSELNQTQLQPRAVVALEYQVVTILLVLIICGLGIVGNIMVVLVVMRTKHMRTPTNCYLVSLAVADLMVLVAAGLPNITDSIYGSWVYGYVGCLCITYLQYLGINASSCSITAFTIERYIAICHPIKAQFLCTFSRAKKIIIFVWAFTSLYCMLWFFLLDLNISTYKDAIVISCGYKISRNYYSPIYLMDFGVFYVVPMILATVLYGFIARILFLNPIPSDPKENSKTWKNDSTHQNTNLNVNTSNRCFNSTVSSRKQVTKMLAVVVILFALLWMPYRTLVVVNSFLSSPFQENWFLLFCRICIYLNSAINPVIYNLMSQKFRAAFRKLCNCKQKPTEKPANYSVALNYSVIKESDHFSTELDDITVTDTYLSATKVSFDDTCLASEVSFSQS
Procedure, shortened: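 Overnight-plated (18 h, 37 °C) HEK293 cells expressing TRHR were dye-loaded 2 h, treated with compound, then stimulated with TRH at 1 nM final. Fluorescence intensity was captured every second for 3 min.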

[4] = molecular target: Thyrotropin-releasing hormone receptor (Homo sapiens) (UniProt P34981); experiment: qHTS assay to identify small molecule agonists of the thyrotropin-releasing hormone receptor (TRHR) signaling pathway (AID 1346891; calls by dose curve;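 also: HEK293 cells expressing TRHR with calcium dye readout; series mostly up to about 58 µM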)
Procedure, shortened: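 Cells: TRHR-Hek293, seeded and incubated 18 h. Dye loading: 2 h at 37 °C. Compound added from DMSO stock by pin tool. Read-out: kinetic calcium fluorescence over 3 min.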

[5] = Human pregnane X receptor (PXR) small molecule agonists, qHTS cell viability counter screen (AID 1346977); also: nearly all actives have a fitted effect of over 50% in size
Procedure, shortened: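 Cytotoxicity counter screen run in the same wells as the PXR luciferase assay, using PXR-Luc HepG2 cells in charcoal-stripped serum medium. Viability: CellTiter-Fluor fluorescence after 24hr compound treatment.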

[6] = Caspase-3/7 induction in HepG2 cells by small molecules, qHTS assay (AID 1346978); also: nearly all actives have a fitted effect of over 15% in size
Procedure, shortened: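 Wild-type HepG2 cells, 2,000/well, settled 5 hr at 37 C and 5% CO2, then compound-treated for 17 hr; caspase-3/7 activity read by luminescent Caspase-Glo 3/7 after 30 min at room temperature.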

[7] = Caspase-3/7 induction in CHO-K1 cells by small molecules, qHTS cell viability counter screen (AID 1346979); also: nearly all actives have a fitted effect of over 35% in size
Procedure, shortened: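 Cytotoxicity counter screen run in parallel with the caspase-3/7 assay: CHO-K1 cells, 16hr compound treatment at 37C, then CellTiter-Fluor for 1hr before fluorescence reading.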

[8] = Caspase-3/7 induction in CHO-K1 cells by small molecules, qHTS assay (AID 1346980); also: nearly all actives have a fitted effect of over 15% in size
Procedure, shortened: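 Wild-type CHO-K1 cells exposed to compounds for 17hr at 37 C, 5% CO2. Caspase-3/7 activity then measured by Caspase-Glo 3/7 luminescence after 30min at room temperature.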

[9] = Caspase-3/7 induction in HepG2 cells by small molecules, qHTS cell viability counter screen (AID 1346981); also: series mostly up to about 92 µM; nearly all actives have a fitted effect of over 30% in size
Procedure, shortened: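 Treatment of HepG2 cells with DMSO-delivered compounds ran 16 hr at 37 C following a 5-hr pre-incubation of 2,000 cells/well. CellTiter-Fluor fluorescence, read after 1 hr, served as the viability measure in a qHTS format.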

[10] = molecular target: Nuclear receptor subfamily 1 group I member 2 (Homo sapiens) (UniProt O75469); experiment: Human pregnane X receptor (PXR) small molecule agonists, qHTS assay (AID 1346982); also: nearly all actives have a fitted effect of over 35% in size; also: potency is read from the fitted curve at half-maximal effect
Nuclear receptor subfamily 1 group I member 2 (Homo sapiens), sequence (O75469 whole entry, looked up): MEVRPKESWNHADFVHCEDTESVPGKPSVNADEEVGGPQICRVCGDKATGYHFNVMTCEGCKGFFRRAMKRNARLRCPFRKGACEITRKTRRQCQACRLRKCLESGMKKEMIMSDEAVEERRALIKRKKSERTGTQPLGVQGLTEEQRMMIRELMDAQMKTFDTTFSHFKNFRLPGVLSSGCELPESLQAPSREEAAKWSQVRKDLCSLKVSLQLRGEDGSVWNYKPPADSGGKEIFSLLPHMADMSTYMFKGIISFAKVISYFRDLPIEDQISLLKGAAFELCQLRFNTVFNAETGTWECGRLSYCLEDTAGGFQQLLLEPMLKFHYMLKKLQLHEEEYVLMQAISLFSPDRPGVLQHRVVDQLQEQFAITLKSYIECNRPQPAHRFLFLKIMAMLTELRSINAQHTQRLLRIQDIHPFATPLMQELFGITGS
Procedure, shortened: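 Stable HepG2 line reporting PXR-mediated CYP3A4 expression via luciferase. Treatment: 24 hr with compounds in DMSO at 37 C. Detection: ONE-Glo luminescence.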

[11] = molecular target: Cytochrome P450 1A2 (Homo sapiens) (UniProt P05177); experiment: Cytochrome P450 Family 1 Subfamily A Member 2 (CYP1A2) small molecule antagonists: luciferase reporter qHTS assay (AID 1671199); also: nearly all actives have a fitted effect of over 50% in size; also: potency is read from the fitted curve at half-maximal effect
Cytochrome P450 1A2 (Homo sapiens), sequence (P05177 whole entry, looked up): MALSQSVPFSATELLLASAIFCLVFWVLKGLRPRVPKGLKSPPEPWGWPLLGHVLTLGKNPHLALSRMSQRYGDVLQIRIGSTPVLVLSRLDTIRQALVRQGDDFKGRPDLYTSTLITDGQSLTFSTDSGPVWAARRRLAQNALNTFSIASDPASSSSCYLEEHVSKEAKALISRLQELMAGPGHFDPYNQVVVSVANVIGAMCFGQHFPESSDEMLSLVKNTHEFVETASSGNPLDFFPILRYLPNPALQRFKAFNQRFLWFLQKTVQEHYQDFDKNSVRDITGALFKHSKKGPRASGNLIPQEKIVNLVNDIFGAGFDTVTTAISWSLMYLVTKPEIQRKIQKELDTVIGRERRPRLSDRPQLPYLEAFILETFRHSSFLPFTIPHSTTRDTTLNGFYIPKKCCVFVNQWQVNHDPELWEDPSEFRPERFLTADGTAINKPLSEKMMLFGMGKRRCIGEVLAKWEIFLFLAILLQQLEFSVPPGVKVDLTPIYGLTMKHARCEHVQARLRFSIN
Procedure, shortened: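 Read-out is luminescence from luciferin detection reagent (20 min) proportional to CYP1A2 activity; compounds in DMSO preincubated 10 min with enzyme and proluciferin substrate, then NADPH regeneration solution, 1 h, room temperature.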

[12] = molecular target: Voltage-gated inwardly rectifying potassium channel KCNH2 (Homo sapiens) (UniProt Q12809); experiment: Human Ether-a-go-go-Related Gene (hERG) channel small molecule antagonists: fluorescence cell-based qHTS assay (AID 1671200);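 also: hERG-expressing U2OS cells given a thallium stimulus after FluxOR II dye loading; series mostly up to about 77 µM; nearly all actives have a fitted effect of over 50% in size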
Voltage-gated inwardly rectifying potassium channel KCNH2 (Homo sapiens), sequence (Q12809 whole entry, looked up): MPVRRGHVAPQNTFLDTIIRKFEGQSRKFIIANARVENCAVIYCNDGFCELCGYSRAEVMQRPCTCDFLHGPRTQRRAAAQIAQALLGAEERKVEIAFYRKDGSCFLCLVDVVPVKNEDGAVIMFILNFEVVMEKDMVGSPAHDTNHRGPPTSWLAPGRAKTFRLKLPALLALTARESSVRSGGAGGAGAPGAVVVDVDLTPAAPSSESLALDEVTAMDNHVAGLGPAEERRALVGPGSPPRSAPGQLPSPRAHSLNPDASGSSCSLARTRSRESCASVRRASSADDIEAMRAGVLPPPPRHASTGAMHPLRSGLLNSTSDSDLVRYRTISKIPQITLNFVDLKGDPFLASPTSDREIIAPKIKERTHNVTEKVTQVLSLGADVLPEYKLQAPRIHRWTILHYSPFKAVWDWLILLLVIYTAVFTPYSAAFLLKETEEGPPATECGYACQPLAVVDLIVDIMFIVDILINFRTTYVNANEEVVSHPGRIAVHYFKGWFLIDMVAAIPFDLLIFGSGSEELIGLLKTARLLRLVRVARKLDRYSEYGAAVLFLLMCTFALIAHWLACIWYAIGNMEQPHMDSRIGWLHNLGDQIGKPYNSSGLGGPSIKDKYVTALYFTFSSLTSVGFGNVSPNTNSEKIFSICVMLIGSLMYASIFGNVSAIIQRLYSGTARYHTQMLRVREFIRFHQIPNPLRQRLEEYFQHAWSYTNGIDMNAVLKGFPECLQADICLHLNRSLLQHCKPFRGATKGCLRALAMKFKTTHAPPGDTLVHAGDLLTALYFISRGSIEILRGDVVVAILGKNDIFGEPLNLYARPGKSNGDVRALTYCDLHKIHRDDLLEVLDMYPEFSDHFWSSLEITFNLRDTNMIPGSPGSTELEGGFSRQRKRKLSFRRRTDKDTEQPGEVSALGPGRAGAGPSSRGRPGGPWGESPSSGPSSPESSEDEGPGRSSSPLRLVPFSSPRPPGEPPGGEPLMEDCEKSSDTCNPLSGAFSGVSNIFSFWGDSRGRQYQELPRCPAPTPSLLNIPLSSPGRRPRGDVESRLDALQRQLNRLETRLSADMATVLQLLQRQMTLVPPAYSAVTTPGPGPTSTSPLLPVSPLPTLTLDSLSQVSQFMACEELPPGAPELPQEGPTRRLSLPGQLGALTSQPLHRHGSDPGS
Procedure, shortened: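 Fluorescence at 540 nm emission (480 nm excitation) was recorded kinetically for 2 min at 1-second intervals once the thallium-containing stimulus reached cells previously loaded with FluxOR II dye.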

[13] = molecular target: Cytochrome P450 3A4 (Homo sapiens) (UniProt P08684); experiment: Cytochrome P450 Family 3 Subfamily A Member 4 (CYP3A4) small molecule antagonists: luciferase reporter qHTS assay (AID 1671201); also: nearly all actives have a fitted effect of over 50% in size; also: potency is read from the fitted curve at half-maximal effect
Cytochrome P450 3A4 (Homo sapiens), sequence (P08684 whole entry, looked up): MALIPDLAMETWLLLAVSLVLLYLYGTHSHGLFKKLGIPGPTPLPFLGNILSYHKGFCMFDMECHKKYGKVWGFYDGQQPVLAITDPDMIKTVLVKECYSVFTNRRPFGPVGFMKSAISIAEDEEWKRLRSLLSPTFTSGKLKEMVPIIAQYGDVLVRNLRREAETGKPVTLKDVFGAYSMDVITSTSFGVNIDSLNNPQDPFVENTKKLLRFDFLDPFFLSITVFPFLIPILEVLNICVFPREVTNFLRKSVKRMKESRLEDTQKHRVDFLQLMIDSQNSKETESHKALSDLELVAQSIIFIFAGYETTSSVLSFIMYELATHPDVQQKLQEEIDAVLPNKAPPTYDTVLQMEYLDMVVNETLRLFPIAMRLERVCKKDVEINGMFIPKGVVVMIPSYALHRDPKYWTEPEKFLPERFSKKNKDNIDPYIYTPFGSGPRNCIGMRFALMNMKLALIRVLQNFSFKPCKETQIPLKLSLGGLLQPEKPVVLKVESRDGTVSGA
Procedure, shortened: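 qHTS, 1536-well. CYP3A4 + proluciferin substrate, cpd 10 min RT → NADPH regen 1 h RT → detection reagent 20 min → luminescence (RLU). Ketoconazole positive control.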

[14] = molecular target: Cytochrome P450 2D6 (Homo sapiens) (UniProt P10635); experiment: Cytochrome P450 Family 2 Subfamily D Member 6 (CYP2D6) small molecule antagonists: luciferase reporter qHTS assay (AID 1671196); also: nearly all actives have a fitted effect of over 50% in size; also: potency is read from the fitted curve at half-maximal effect
Cytochrome P450 2D6 (Homo sapiens), sequence (P10635 whole entry, looked up): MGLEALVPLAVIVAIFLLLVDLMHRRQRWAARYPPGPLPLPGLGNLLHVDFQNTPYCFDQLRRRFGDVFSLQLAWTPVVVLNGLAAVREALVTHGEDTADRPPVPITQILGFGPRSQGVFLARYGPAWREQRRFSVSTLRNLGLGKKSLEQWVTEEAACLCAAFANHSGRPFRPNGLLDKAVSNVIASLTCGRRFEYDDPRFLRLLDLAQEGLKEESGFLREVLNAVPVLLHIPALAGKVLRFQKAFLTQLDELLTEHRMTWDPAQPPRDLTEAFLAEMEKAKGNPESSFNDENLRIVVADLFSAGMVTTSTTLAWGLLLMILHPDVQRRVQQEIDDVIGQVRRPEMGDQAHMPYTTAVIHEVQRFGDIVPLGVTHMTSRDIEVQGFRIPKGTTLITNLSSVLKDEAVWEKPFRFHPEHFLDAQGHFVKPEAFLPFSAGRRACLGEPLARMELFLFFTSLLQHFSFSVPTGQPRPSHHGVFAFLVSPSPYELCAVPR
Procedure, shortened: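 Chemicals tested for interference with CYP2D6 activity; proluciferin substrate, NADPH regeneration, 1 h at room temperature, luminescent detection.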

[15] = molecular target: Cytochrome P450 2C19 (Homo sapiens) (UniProt P33261); experiment: Cytochrome P450 Family 2 Subfamily C Member 19 (CYP2C19) small molecule antagonists: luciferase reporter qHTS assay (AID 1671197); also: nearly all actives have a fitted effect of over 65% in size; also: potency is read from the fitted curve at half-maximal effect
Cytochrome P450 2C19 (Homo sapiens), sequence (P33261 whole entry, looked up): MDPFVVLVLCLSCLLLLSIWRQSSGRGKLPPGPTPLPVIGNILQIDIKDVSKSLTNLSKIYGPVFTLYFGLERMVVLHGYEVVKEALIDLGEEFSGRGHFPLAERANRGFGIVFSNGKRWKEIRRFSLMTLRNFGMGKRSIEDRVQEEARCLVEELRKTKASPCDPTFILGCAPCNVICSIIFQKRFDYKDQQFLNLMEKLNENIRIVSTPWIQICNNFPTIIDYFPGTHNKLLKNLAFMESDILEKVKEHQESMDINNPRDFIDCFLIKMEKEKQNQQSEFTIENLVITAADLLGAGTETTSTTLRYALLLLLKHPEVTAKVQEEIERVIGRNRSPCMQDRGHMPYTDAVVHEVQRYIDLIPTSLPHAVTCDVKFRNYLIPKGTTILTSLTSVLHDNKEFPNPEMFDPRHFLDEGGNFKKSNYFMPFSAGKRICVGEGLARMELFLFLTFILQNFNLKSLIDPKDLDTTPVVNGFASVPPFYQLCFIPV
Procedure, shortened: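 P450-Glo CYP2C19 system: enzyme-substrate mix with compound 10 min at room temperature, then NADPH regeneration solution, 1 h at 37C. Proluciferin-to-luciferin conversion detected by luminescence after 20 min with detection reagent; ketoconazole as positive control.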

[16] = molecular target: Cytochrome P450 2C9 (Homo sapiens) (UniProt P11712); experiment: Cytochrome P450 Family 2 Subfamily C Member 9 (CYP2C9) small molecule antagonists: luciferase reporter qHTS assay (AID 1671198); also: nearly all actives have a fitted effect of over 50% in size; also: potency is read from the fitted curve at half-maximal effect
Cytochrome P450 2C9 (Homo sapiens), sequence (P11712 whole entry, looked up): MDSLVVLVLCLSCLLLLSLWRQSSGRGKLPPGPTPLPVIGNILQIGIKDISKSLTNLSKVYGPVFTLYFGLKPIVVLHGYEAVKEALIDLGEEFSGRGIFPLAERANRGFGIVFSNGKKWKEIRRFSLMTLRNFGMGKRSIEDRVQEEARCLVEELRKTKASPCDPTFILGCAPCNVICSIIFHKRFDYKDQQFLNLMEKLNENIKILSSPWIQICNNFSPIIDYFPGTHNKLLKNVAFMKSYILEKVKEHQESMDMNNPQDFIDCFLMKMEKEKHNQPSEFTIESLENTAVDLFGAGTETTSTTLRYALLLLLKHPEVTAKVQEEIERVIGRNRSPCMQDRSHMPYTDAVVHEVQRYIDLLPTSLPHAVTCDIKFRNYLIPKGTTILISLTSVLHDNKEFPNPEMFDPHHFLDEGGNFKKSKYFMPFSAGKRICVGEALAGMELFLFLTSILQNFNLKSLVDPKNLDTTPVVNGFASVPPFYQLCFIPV
Procedure, shortened: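 P450-Glo proluciferin substrate with CYP2C9 enzyme; 10 min RT preincubation, then NADPH regeneration 1 h at 37C; luciferin detection reagent 20 min RT, luminescence in relative luminescence units.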

[17] = molecular target: Nuclear receptor subfamily 1 group I member 2 (Homo sapiens) (UniProt O75469); experiment: CYP3A4 induction through human pregnane X receptor (PXR) by small molecules, qHTS assay (AID 1346984); also: nearly all actives have a fitted effect of over 40% in size
Procedure, shortened: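 After 24 h at 37C with compound, DPX-2 cells (HepG2, co-transfected PXR response element and CYP3A4 promoter-luciferase) got 3uM final P450-Glo Luciferin-IPA for 3 h; One-Glo luminescence followed.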

[18] = molecular target: Nuclear receptor subfamily 1 group I member 2 (Homo sapiens) (UniProt O75469); experiment: Human pregnane X receptor (PXR) activation by small molecules, qHTS assay (AID 1346985); also: nearly all actives have a fitted effect of over 40% in size
Procedure, shortened: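 DPX-2 cells (HepG2 co-transfected with a PXR response element and a CYP3A4-promoter luciferase construct) were seeded at 2,000 per well, rested 5 hr at 37C, then exposed to DMSO-dissolved compounds for 24 hr. Activation was read as luciferase luminescence.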

Measured: Potency

NNC(=O)CCCCC(=O)NN
active: [11] 31.7 µM | [13] 11.2 µM
not listed: [14] | [15] | [16] | [17] | [18]
inactive: all other assays above

C/C=C/C(=O)CCCC
active: [13] 56.4 µM
not listed: [15] | [16] | [17] | [18]
inactive: all other assays above

COc1ccc(Cl)cc1C
not listed: [11] | [15] | [16] | [17] | [18]
inactive: all other assays above

COC(=O)C(c1ccccc1Cl)N1CCc2sccc2C1 (configuration not stated)
active: [14] 17.4 µM | [15] 0.871 µM | [11] 15.5 µM
not listed: [10] | [13] | [16] | [17] | [18]
inactive: all other assays above

COc1ccccc1N1CCN(CC(O)COc2cc(OC)c(OC)c(OC)c2)CC1 (configuration not stated)
not listed: [11] | [16] | [17] | [18]
inactive: all other assays above

C=CCN(CC=C)CC=C
not listed: [6] | [16] | [17] | [18]
inactive: all other assays above

O=C(O)Cc1ccccc1Oc1ccc(Cl)cc1Cl
active: [16] 38.9 µM
not listed: [7] | [14] | [17] | [18]
inactive: all other assays above

CCc1ncc(C)[nH]1
not listed: [11] | [16] | [17] | [18]
inactive: all other assays above

CCCCCCCOC(C)=O
not listed: [7] | [17] | [18]
inactive: all other assays above

O=C(O)/C=C(\CC(=O)O)C(=O)O
not listed: [11] | [16] | [17] | [18]
inactive: all other assays above

CC(=O)/C=C/C=C1/C2CCC(C2)C1(C)C (configuration not stated)
active: [10] 3.76 µM | [11] 21.9 µM
inactive: [1] | [2] | [3] | [4] | [5] | [6] | [8] | [9] | [12]

CN1CCN(C(=O)C2CCCCC2)CC1
not listed: [7] | [15]
inactive: all other assays above

CC(C)c1cc(C(C)C)cc(C(C)C)c1
not listed: [6] | [17] | [18]
inactive: all other assays above

CC(C)(O)CCCC1=CCC(C=O)CC1 (configuration not stated)
active: [15] 10.7 µM | [16] 60.2 µM | [11] 38 µM | [13] 67.5 µM
not listed: [10] | [14] | [17] | [18]
inactive: all other assays above

COc1cc2nc(N3CCN(C(=O)C4CCCO4)CC3)nc(N)c2cc1OC (configuration not stated)
not listed: [10] | [12] | [13] | [14] | [15] | [17]
inactive: all other assays above

CCCCCC(CC)OC(=O)CCCOc1ccc(Cl)cc1Cl (configuration not stated)
active: [15] 35.5 µM | [11] 35.5 µM
not listed: [7] | [9] | [16] | [17] | [18]
inactive: all other assays above

CCCC(=O)C(CC)Sc1ccoc1C (configuration not stated)
not listed: [9] | [11] | [13] | [15] | [16] | [17] | [18]
inactive: all other assays above

C/C(=N\O)c1ccc(OCC(=O)N2CCCCC2)cc1
active: [10] 10.6 µM
not listed: [11] | [14] | [15] | [16] | [17] | [18]
inactive: all other assays above

Reference: PubChem BioAssay (Tox21)
